TcdB GH inh – inhibitors of Clostridioides difficile toxin B glycohydrolase; 0.24% of 350,000 active; inhibition, % at 9.99 µM; P18177; TcdB glycohydrolase enzymatic assay, plate reader; in the data active = inhibition above about 10%
BH1578 lux ind – quorum light induction in luxS cqsA deficient V. cholerae; AID 588436; 0.16% of 350,000 active; activation, % at 18.7 µM; V. cholerae BH1578 lux reporter, luminescence, 6 h; in the data active = activation mostly above about 9.7%, no sharp cut-off
Yp Topo-I inh – inhibitors of Yersinia pestis topoisomerase I | Y. pestis Topo-I cleavage product accumulation, plate reader | 0.064% of 360,000 active | activity, % at 10 µM | AID 504884; in the data active = activity above about 50%, passing the limit was not always enough
Mtb BioA inh – BioA (M. tuberculosis) enzyme inhibition; purified M. tuberculosis BioA enzyme, plate reader; inhibition, % at 9.99 µM; 0.096% of 360,000 active; AID 602481; in the data active = inhibition above about 40%
VHR inh abs – DUSP3 (human) phosphatase inhibition; AID 1654; P51452; recombinant VHR phosphatase, pNPP absorbance; 0.52% of 290,000 active; inhibition, % at 13.3 µM; in the data active = inhibition above about 50%
Target sequence (P51452 whole entry, looked up): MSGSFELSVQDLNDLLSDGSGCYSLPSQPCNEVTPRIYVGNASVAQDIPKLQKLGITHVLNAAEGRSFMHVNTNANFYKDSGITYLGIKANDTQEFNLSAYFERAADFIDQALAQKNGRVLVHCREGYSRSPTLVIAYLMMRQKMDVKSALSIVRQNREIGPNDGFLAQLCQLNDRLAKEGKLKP
PfHsp40 rescue – restores yeast growth despite PfHsp40 toxicity; growth rescue, % at 12.5 µM; AID 504582; S. cerevisiae expressing PfHsp40, growth rescue, ATP luminescence; 0.68% of 340,000 active; in the data active = growth rescue above about 28%, passing the limit was not always enough;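 also: yeast W303a lacking pdr1 and pdr3 grown in galactose medium; growth measured after three days at 30 °C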
* hit, by the source's call; i = inactive; / = no result shown. An excerpt weighted towards active compounds, which were near 1.2% of everything screened.

SMILES	TcdB GH inh	BH1578 lux ind	Yp Topo-I inh	Mtb BioA inh	VHR inh abs	PfHsp40 rescue
CN(C)CCNc1oc(-c2cccc(Cl)c2)nc1C#N	/	i	-8	-2	51*	0
CCCC(=O)NC(c1ccc(N(C)C)cc1)c1ccc2cccnc2c1O (stereo not drawn)	3	i	-3	-1	19	410*
Nc1nc(CN2CCOCC2)cs1	/	i	7	-1	24	-2
CCCCNS(=O)(=O)c1ccc(OCC(=O)OC)cc1	10*	0	-3	/	-8	0
CC(C)(C)OC(=O)COc1cc(F)ccc1[N+](=O)[O-]	1	-1	9	-2	/	0
C[C@@H]1CCCCCCCCCCC1=O	1	-1	-4	-1	10	-1
CC(C(=O)NC1CCCC1)N1CCN(S(=O)(=O)c2ccc(C(C)(C)C)cc2)CC1 (stereo not drawn)	1	0	10	1	/	0
Cc1noc(C)c1-c1ccc(C(=O)NC2CCCCC2)c2occc12	1	0	27	0	/	/
CC(C)c1cc(CN2CCN(Cc3ccc(F)c(F)c3)C(CCO)C2)[nH]n1 (stereo not drawn)	10*	i	-3	3	-3	3
CO[C@H](CN(C)C(=O)c1cnccn1)[C@@H](C)CN([C@H](C)CO)S(=O)(=O)c1ccc(F)cc1	-2	/	/	-1	/	/
CCOc1ccc2ccccc2c1/C=N/NC(=O)CNC(=O)C(c1ccccc1)c1ccccc1	1	0	33	/	52*	0
C=CCc1c(C)nc(SC)nc1Nc1ccc(C(C)=O)cc1	/	i	4	54*	21	1
O=C(O)c1cc(-c2ccc(N3CCOCC3)cc2)nn1-c1ccccc1Cl	0	-1	-5	/	9	0
COc1ccc(-c2csc3ncn(CC(=O)N4CCOCC4)c(=O)c23)cc1	-4	0	2	/	-10	-2
COc1ccc(NC(=O)c2nc[nH]c2C(=O)N[C@@H](CC(C)C)C(=O)OC(C)(C)C)cc1	0	1	6	-1	23	27*
CCC(CC)C(=O)NCCc1cc2ccc(C)c(C)c2[nH]c1=O	/	/	/	/	-6	/
Cc1onc(-c2ccccc2)c1C(=O)NCc1ccc2c(c1)OCO2	1	i	5	-2	-25	0
Cc1ccc2nc(SCC(=O)Nc3nonc3C)[nH]c2c1	1	0	-2	4	54*	0
COc1ccc(C(=O)NCC(c2cccs2)N2CCOCC2)cc1OC (stereo not drawn)	0	i	7	1	/	1
Cc1c(N/N=C(\C#N)C(=O)c2ccc(Cl)cc2)c(=O)n(-c2ccccc2)n1C	/	0	7	/	7	99*
C=CC[C@@H](CC(=O)N(CCO)Cc1ccccc1)C(=O)NC[C@@H](OC(=O)[C@@H](CC=C)CC(=O)OC(C)(C)C)c1ccccc1	11*	0	13	0	/	11
O=C(Nc1cccc(Cl)c1)N(CCCN1CCOCC1)Cc1ccccc1F	1	0	2	15	17	1
O=C(NCc1cccnc1)Nc1ccc(Br)cc1	1	1	7	1	53*	0
N#C/C(=C(/O)COC(=O)c1cccnc1Cl)c1nc2ccccc2[nH]1	1	-2	-16	/	14	-1
CCOC(=O)c1sc2cc([N+](=O)[O-])cc(SCC(=O)OC)c2c1N	/	-1	7	2	-12	1
SMILES	TcdB GH inh	BH1578 lux ind	Yp Topo-I inh	Mtb BioA inh	VHR inh abs	PfHsp40 rescue
CCc1ccc(N=C2NC(=O)/C(=C/c3cc(Br)c(OCC(=O)O)c(OC)c3)S2)cc1	0	-1	-5	1	/	0
CCC(=O)N(CC(C)C)C[C@@H]1[C@@H](c2ccccc2)[C@H](CO)N1C(=O)C1CCC1	-1	/	/	-2	/	/
Cc1cccc(C)c1NC(=O)CSc1nnc(C)n1-c1ccccc1	/	0	0	-3	-10	1
C=CCOC(Cn1ccnc1)c1ccc(Cl)cc1Cl (stereo not drawn)	1	i	12	2	/	326*
COc1ccc(CN2CCN(C(C)C(=O)NC(C)c3ccc(F)cc3)CC2)cc1F (stereo not drawn)	0	0	8	-1	12	1
Cc1cccc(S(=O)(=O)N(C)C[C@H]2OCc3cnnn3CCCC(=O)N([C@H](C)CO)C[C@@H]2C)c1	1	-2	6	0	/	/
COc1ccc(N2CC(C(=O)N[C@@H](CC(C)C)C(=O)NC3CCCCC3)CC2=O)cc1 (stereo partly drawn)	0	-4	-11	/	56*	0
CCOc1ccc(CCNC(=O)CCC(=O)N2CCOc3ccc(C)cc32)cc1OCC	2	0	-9	0	2	0
